L929 necroptosis: L929 zVAD cell death inhibition; viability rescue, % at 10 µM; 0.38% of 220,000 active; L929 zVAD necroptosis rescue, ATP luminescence, 24 h; with zVAD 60 µM;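 active = activation, scaled between plate controls, above about 75%, limit read from the data; inactive = activation under that limit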;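 also: 0% = zVAD with DMSO and 100% = DMSO alone without zVAD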
Mcl-1 Bim block: disrupts Bim peptide binding to human Mcl-1; Q07820; Bead-based flow cytometry, Bim peptide-Mcl-1 binding; inhibition, % at 10 µM; 0.1% of 190,000 active; AID 1009; in the data active = inhibition above about 40%;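 also: 0% = no compound tracer wells and 100% = peptide blocker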
Target sequence (Q07820 whole entry, looked up): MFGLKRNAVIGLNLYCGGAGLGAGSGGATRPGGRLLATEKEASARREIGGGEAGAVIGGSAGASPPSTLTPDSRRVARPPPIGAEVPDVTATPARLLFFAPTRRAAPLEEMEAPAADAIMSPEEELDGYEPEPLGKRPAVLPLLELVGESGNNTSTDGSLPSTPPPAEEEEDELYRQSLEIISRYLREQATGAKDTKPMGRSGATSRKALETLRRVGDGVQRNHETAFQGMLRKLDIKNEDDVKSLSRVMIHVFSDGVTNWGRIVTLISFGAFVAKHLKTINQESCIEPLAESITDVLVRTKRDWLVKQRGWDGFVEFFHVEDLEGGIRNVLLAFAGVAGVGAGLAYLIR
m-calpain inh: blocks pig calpain II enzyme activity; purified calpain II, fluorogenic peptide substrate, 30 min; inhibition, % at 16 µM; 0.37% of 220,000 active;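 active = inhibition above about 50%, limit read from the data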
TNF necrop inh: blocks TNF-alpha induced death of Jurkat FADD-/- cells; Jurkat FADD-/- TNF necroptosis rescue, ATP luminescence, 24 h; 0 = TNF only, 100 = no-TNF cells; activation (protection from cell death), % at 10 µM; 0.068% of 220,000 active;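 active = activation, meaning protection from cell death, of at least 50% relative to plate controls; inactive = activation below 50%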;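 also: necroptosis triggered by 40 ng/mL TNF-alpha added together with compound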
Mcl1 Bid PPI: disrupts binding of human Mcl-1 to Bid peptide; TR-FRET Mcl-1/Bid-Dy647 peptide binding, 1536-well; inhibition, % at 21.7 µM; 0.97% of 220,000 active; AID 1021;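 active = compounds that cut the binding signal by more than half at the single screening dose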;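 also: His-tagged Mcl-1 with europium anti-His antibody binding Bid BH3 peptide; 0% = Mcl-1 plus peptide wells and 100% = peptide-only wells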
Mcl1-Noxa inh: disrupts binding of human Mcl-1 to Noxa peptide; AID 1022; Q07820; TR-FRET Mcl-1/Noxa peptide binding, 2 h; 1.5% of 220,000 active; inhibition, % at 21.7 µM;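 active = compounds that cut the protein-peptide binding signal by more than 50% relative to plate controls in a single-dose test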;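 also: His-tagged Mcl-1 with rhodamine Noxa BH3 peptide and terbium anti-His antibody; 0% = Mcl-1 plus Noxa peptide wells and 100% = peptide-only wells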
* hit, by the source's call; i = inactive; x = no result given; ! = repeats disagree. This is a sample that favours compounds with a hit; in the whole collection about 2.8% have one here.

SMILES	L929 necroptosis	Mcl-1 Bim block	m-calpain inh	TNF necrop inh	Mcl1 Bid PPI	Mcl1-Noxa inh
CCCC(=O)N(C)C1=Nc2ccc(Cl)cc2C(c2ccccc2)=[N+]([O-])C1	0.2	x	-16.7	1.2	-9.7	-14.8
CCCCN1C(=O)/C(=C/C=C/c2ccco2)C(=O)NC1=S	-0.6	-1.0	-17.5	-3.5	76.0*	96.2*
COc1ccc(CCNC(=O)c2c(N)n(CCN3CCOCC3)c3nc4ccccc4nc23)cc1	4.5	-3.0	-233.4	0.4	9.7	22.1
COc1ccc(/C=N/N=C(/N)N[N+](=O)[O-])c(OC)c1	0.1	-2.0	-16.2	-9.1	-17.4	8.3
C=CCn1c(O)c(C(CC)=Nc2ccc(N(C)C)cc2)c(=O)[nH]c1=O	1.8	x	2.2	-2.9	34.9	-6.1
O=c1[nH]c(=S)n(C2CCCCC2)c(O)c1/C=N/N1CCOCC1	0.8	x	5.1	-3.3	-43.0	-10.1
C/C(=N\N1CCCCCC1)c1c(O)n(C)c(=O)n(C)c1=O	-0.8	x	-9.5	0.7	-42.5	-6.5
CCN1CC2([N+](=O)[O-])CC=C(Cl)C([N+](=O)[O-])(C1)C2 (configuration not stated)	-0.9	3.0	-4.7	-0.9	-18.4	3.8
COC(=O)C1=Nc2ccccc2/C1=C\c1c(O)n(-c2cc(OC)ccc2OC)c(=O)[nH]c1=O	1.5	1.0	-32.0	0.5	22.8	65.3*
Cc1ccc(N2C(=O)NC(=O)/C(=C/c3cnn(-c4ccc(C)cc4)c3)C2=O)cc1	0.2	-3.0	-20.6	0.1	-15.1	18.9
CCC(C)N1C(=O)/C(=C/c2ccc3c(c2)CCN3CCCCl)C(=O)NC1=S (configuration not stated)	0.5	-4.0	-63.0	-0.4	39.1	101.2*
COc1cccc(N2C(=O)NC(=O)/C(=C/c3ccc4c5c(cccc35)CC4)C2=O)c1	0.8	-6.0	-214.2	2.9	8.8	51.6*
Nc1c(C(=O)NCCc2ccccc2)c2nc3ccccc3nc2n1CCN1CCOCC1	0.6	1.0	-329.1	-7.2	76.9*	15.2
COc1cc(/C=C/c2nc3ccccc3c(=O)n2-c2cccc(O)c2)ccc1O	3.0	x	-12.6	-13.2	63.0*	96.2*
Cc1c(C(=O)C(=O)N2CCC3(CC2)OCCO3)c2ccccc2n1C	0.2	1.0	-20.3	-0.4	-9.9	4.5
Brc1ccccc1	0.4	x	-5.6	0.7	82.5*	-15.3
c1ccc(C2CC3CC4(CCCC4)N2O3)cc1 (configuration not stated)	30.2	0.0	4.6	94.0*	-4.5	-5.9
Cc1ccc(N2C(=O)NC(=O)/C(=C\c3cnc(-c4ccccc4)nc3)C2=O)cc1	0.6	3.0	-4.4	2.3	-10.2	75.3*
Nc1c(C(=O)NCCN2CCOCC2)c2nc3ccccc3nc2n1Cc1ccco1	0.7	3.0	i	-4.8	-9.4	76.4*
CCOc1ccccc1N1C(=O)NC(=O)/C(=C/c2ccc3c4c(cccc24)CC3)C1=O	0.0	0.0	-161.4	-6.7	30.8	48.9
O=c1oc2ccccc2c(O)c1[C@H]1c2ccc(O)cc2Oc2c1c(=O)oc1ccccc21	-0.7	x	8.2	0.1	-0.8	60.7*
CC1(C)C2([N+](=O)[O-])CN3CN(C2)CC1([N+](=O)[O-])C3	7.0	-2.0	-2.5	-0.1	-9.0	4.7
CCC(=NC(C)c1ccccc1)c1c(O)[nH]c(=O)[nH]c1=O (configuration not stated)	-1.7	x	-11.3	-8.7	90.3*	-9.1
CN(C)c1ccc(C=C2C(=O)NC(=S)NC2=O)cc1[N+](=O)[O-]	4.1	-2.0	-7.8	0.6	-11.5	64.9*
NC1=C([N+](=O)[O-])C(c2ccc3c(c2)OCO3)c2c(c3ccccc3oc2=O)O1 (configuration not stated)	0.2	x	5.9	-0.2	-50.9	25.7
SMILES	L929 necroptosis	Mcl-1 Bim block	m-calpain inh	TNF necrop inh	Mcl1 Bid PPI	Mcl1-Noxa inh
O=C1NC(=O)N(Cc2ccc(F)cc2)C(=O)/C1=C\C=C\c1ccco1	-0.7	x	24.8	-25.0	-13.6	32.1
CCC(=NCCC(c1ccccc1)c1ccccc1)c1c(O)[nH]c(=O)[nH]c1=O	-1.6	-2.0	-8.8	-4.0	-21.8	-13.4
Nc1c(C(=O)NCCN2CCOCC2)c2nc3ccccc3nc2n1Cc1ccccc1	2.3	x	-299.2	0.4	-8.1	8.5
Cc1ccccc1-n1c(O)c(/C=C2/C(c3ccccc3)=Nc3ccccc32)c(=O)[nH]c1=O	0.7	0.0	-8.7	-4.4	-33.4	6.6
CSc1ncc(/C=C2/C(=O)NC(=O)N(c3ccc(C)cc3)C2=O)cn1	4.5	-2.0	44.5	0.9	-50.9	19.1
Cc1cccc(N2C(=O)NC(=O)/C(=C\c3ccc4c(c3)CCCN4Cc3ccccc3)C2=O)c1	0.0	2.0	-34.2	0.9	-22.6	32.4
CCN1CCN(c2cc(N3CCCC3)c(F)cc2[N+](=O)[O-])CC1	1.1	-3.0	24.5	3.7	-19.6	64.9*
COC1C(OC(=O)c2ccc(C)[nH]2)C(O)C(Oc2ccc3c(O)c(NC(=O)c4ccc(O)c(CC=C(C)C)c4)c(=O)oc3c2Cl)OC1(C)C (configuration not stated)	0.5	x	18.8	2.5	7.4	16.5
Cc1cc(C)cc(NC2=NCCCS2)c1	1.3	0.0	0.7	1.8	-10.8	14.3
CC(=O)N1N=C(c2c(O)n(C)c(=O)n(C)c2=O)CC1c1ccccc1 (configuration not stated)	0.8	x	7.1	-7.3	-48.1	-10.3
CN1CCC(N(C)c2nc(-c3ccc([N+](=O)[O-])cc3)nc3ccccc23)CC1	58.8	0.0	-26.1	-17.0	-1.6	94.3*
Cc1nc(SCc2c(Cl)cccc2Cl)nc(OC(=O)N(C)C)c1C	-0.4	x	-9.8	4.0	-1.8	6.2
Cc1cc2c(C(C)C)c(O)c(O)c(C=O)c2c(O)c1-c1c(C)cc2c(C(C)C)c(O)c(O)c(C=O)c2c1O	3.8	2.0	54.9*!	-3.7	99.9*	117.9*
C=CCNC(=O)c1c(N)n(Cc2ccco2)c2nc3ccccc3nc12	0.0	-1.0	i	-2.0	-9.9	57.3*
N/C(=N\N=C/c1ccc(-c2ccc(O)c(C(=O)O)c2)o1)N[N+](=O)[O-]	-0.2	-1.0	-6.2	-4.2	23.9	87.3*
Cc1ccc(N2C(=O)NC(=O)/C(=C/c3ccoc3)C2=O)cc1	0.3	x	-12.2	5.3	-80.4	77.0*
O=C1NC(=O)C(=Cc2ccc(OCC(=O)N3CCOCC3)cc2)C(=O)N1	2.1	-2.0	9.0	2.3	-49.5	23.6
CCCCCc1nc2c(c(=O)c3ccccc3n2C)c(=O)n1C1CCCCCC1	0.0	-4.0	38.3	-2.5	54.2*	25.4
CN1C(=O)CN=C(c2ccc(Cl)cc2)c2cc(Cl)ccc21	0.6	-4.0	11.9	1.0	97.3*	15.7
CC(C)Oc1cc(-n2c(=S)[nH]c3ccccc3c2=O)c(Cl)cc1Cl	-0.3	-2.0	62.8*	-6.7	-110.0	-49.0

High-throughput results: PubChem, several laboratories
